# Many of the other results were omitted from the sample, so hits are more common in it than they were.
# HT1080 IDH1KD tx: toxicity to HT-1080 IDH1 knockdown cells (counter line) | HT-1080 IDH1 knockdown viability, ATP luminescence, 48 h | Potency, µM (top dose mostly 46.1 µM), usual class: cytotoxic | hit rate 2% among 360,000 | AID 686971
#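 HT-1080-IDH1KD cells (IDH1 knocked down), 750/well in RPMI with 5% FBS, treated with compound 48 h at 37 degrees C. Viability by CellTiter-Glo luminescence, normalised to DMSO and no-cell wells; concentration-response curves classed.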
# 12-LOX inh: ALOX12 (human) lipoxygenase inhibition; P18054; purified 12hLO, xylenol orange hydroperoxide absorbance; Potency, µM (titrated, usually from 108 µM), actives largely listed as inhibitors; hit rate 1.1% among 580,000; AID 1671190
# Target sequence (P18054 whole entry, looked up): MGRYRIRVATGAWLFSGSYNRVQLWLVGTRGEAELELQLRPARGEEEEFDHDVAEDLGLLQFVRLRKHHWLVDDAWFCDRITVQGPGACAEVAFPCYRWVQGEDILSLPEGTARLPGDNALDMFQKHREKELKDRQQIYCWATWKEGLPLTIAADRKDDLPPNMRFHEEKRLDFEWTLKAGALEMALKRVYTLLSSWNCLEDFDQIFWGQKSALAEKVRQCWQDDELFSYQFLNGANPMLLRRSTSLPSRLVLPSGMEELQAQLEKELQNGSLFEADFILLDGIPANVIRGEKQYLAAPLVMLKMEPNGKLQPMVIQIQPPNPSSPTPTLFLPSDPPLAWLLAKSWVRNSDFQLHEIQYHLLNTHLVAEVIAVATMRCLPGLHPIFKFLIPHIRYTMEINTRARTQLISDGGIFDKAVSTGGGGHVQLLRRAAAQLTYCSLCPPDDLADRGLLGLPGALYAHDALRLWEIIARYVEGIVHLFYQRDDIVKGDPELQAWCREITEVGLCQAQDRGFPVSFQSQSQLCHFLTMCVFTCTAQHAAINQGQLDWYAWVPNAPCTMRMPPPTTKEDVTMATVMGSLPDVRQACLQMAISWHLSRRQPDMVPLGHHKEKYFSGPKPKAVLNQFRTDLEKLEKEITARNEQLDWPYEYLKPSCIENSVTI
#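 Purified human 12hLO (150 nM final) in 25 mM Hepes, 0.01% Triton X-100, pH 7.0 was preincubated 15 min at room temperature with compound. Then 40 uM arachidonic acid was added, 30 min. Hydroperoxide was read by Fe-XO absorbance ratio 573/405 nm.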
# IL1B secr inh: blocks inflammasome-driven IL-1 beta release; AID 743279; activity change, % at 57.5 µM; hit rate 4.7% among 360,000; THP-1 LPS/ATP IL-1B secretion, AlphaLISA, 16 h; active compounds read low; in the data active = activity change below about -50%; inconclusive = mostly about -30% to -49%
#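 THP-1 cells pretreated 1 hr with compounds (up to 57.5 uM final), then stimulated with LPS (250 ng/mL final) plus ATP (1.25 mM final); secreted IL-1B measured by AlphaLISA after 16 hr, decreased signal indicating inhibition.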
# HT1080NT lethal: kills 2HG-producing HT-1080-NT fibrosarcoma cells. HT-1080-NT fibrosarcoma viability, CellTiter-Glo ATP luminescence, 48 h. Potency, µM (highest dose often 46.1 µM), usual class: cytotoxic. hit rate 1.6% among 360,000;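 note: NT is the 2HG producing partner of a matched IDH1 knockdown line; nearly all actives have a fitted effect of over 55% in size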
#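 Read-out is CellTiter-Glo luminescence after 10 minutes at room temperature, following 48 hours' compound treatment of HT-1080-NT cells (750 cells/well, RPMI, 5% FBS, 37 degrees C).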
# DT40 TDP1 no CPT: qHTS for Inhibitors of human tyrosyl-DNA phosphodiesterase 1 (TDP1): qHTS in cells in absence of CPT. DT40 Tdp1-/- hTDP1 cells, no CPT, ATP luminescence, 48 h. Potency, µM (doses to about 46.2 µM), hits mostly inhibitors. hit rate 15% among 420,000; note: nearly all actives have a fitted effect of over 55% in size
#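 Seeded 400 DT40-hTDP1 cells/well (vehicle DMSO, no 20 nM CPT); pinned compounds; ≥48 hr at 37 °C; CellTiter-Glo luminescence as viability measure.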
# TDP1 cell CPT: growth inhibition of DT40 Tdp1-/-;hTDP1 cells with camptothecin (screen for TDP1 inhibitors) | chicken DT40 Tdp1-/-;hTDP1 cells + 20 nM CPT, ATP luminescence, 48 h | Potency, µM (highest dose often 46.2 µM), hits mostly inhibitors | hit rate 12% among 420,000 | AID 686979; note: nearly all actives have a fitted effect of over 55% in size
#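 Chicken DT40 Tdp1-/- cells stably complemented with human TDP1 were seeded at 400 cells/well in medium containing 20 nM camptothecin, exposed to pin-transferred compounds, and grown at 37 °C for at least 48 hr. Viability was read as ATP luminescence.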
# A number is an active result; – = inactive; ? = inconclusive; · = no result given; [ ] = dose if it differs, or a comment. Unless noted, calls come from the whole dose curve; as a rule, active = well fitted curve in the direction sought with a large enough effect; inconclusive = small, poorly fitted or top-dose-only effect, or another doubt; inactive = no such curve, though single readings can be large; an effect the other way counts as inactive or inconclusive.
SMILES,HT1080 IDH1KD tx,12-LOX inh,IL1B secr inh,HT1080NT lethal,DT40 TDP1 no CPT,TDP1 cell CPT
CC(C)CCN1C(=O)CC[C@]2(C(=O)NCc3cccnc3)CCCC[C@@H]12,·,–,·,·,·,·
COC(=O)[C@]1(Cc2ccccc2)N[C@H](CN(C)C(=O)Nc2ccc(OC)cc2)[C@@H]2C(=O)N(Cc3ccccc3)C(=O)[C@@H]21,–,?,–,–,8.2µM,18µM
C=CCN1CCN(C(c2cccc(OC)c2OC)c2nnnn2CCC(C)C)CC1 (stereo not given),–,–,–,–,23µM,26µM
CSc1ncnc2c1ncn2CCCNC1CCN(Cc2ccccc2)CC1,–,?,?,–,23µM,?
Cc1nc(-c2ccc(NC(=O)C3CCCCC3)cc2)cs1,–,–,–,–,21µM,–
FC(F)(F)c1cccc(Cc2noc(CN3CCCC(OCc4ccccn4)C3)n2)c1 (stereo not given),–,?,–,–,23µM,18µM
O=C(NC[C@H]1OC[C@@H](NCc2ccccc2F)[C@@H]1O)c1cccs1,·,–,·,·,·,·
COc1cccc(C(=O)Nc2cccc(-c3nnc(-c4ccccc4)o3)c2)c1,–,–,–,–,18µM,?
O=[N+]([O-])c1ccccc1CSc1ccccn1,–,?,-63,–,–,–
COc1cc(C2c3[nH]c4ccccc4c3C[C@H]3C(=O)N(CCO)CC(=O)N23)cc(OC)c1OC (stereo not given in full),?,–,–,–,21µM,?
CCNC(=O)C1(C)CCN(Cc2ccc(-c3ccccc3)cc2)C1 (stereo not given),–,–,–,–,21µM,?
Cc1cc(C(=O)Nc2ccc([C@H]3OCC(=O)N(C)[C@@H]3CO)cc2)no1,·,–,·,·,·,·
COc1ccc(C2C3=C(CCCC3=O)Nc3nc(SCc4ccc(C(=O)O)cc4)nn32)cc1 (stereo not given),·,–,·,·,·,·
COC(=O)[C@H](CCSC)NC(=O)Cn1cnc2c(SC)nc(N)nc21,–,–,–,–,–,?
CCN(C(=O)CCc1nc(-c2ccc(C)cc2)no1)c1cc(C)ccc1C,·,–,·,·,23µM,18µM
CCOC(=O)CSc1nc2ccccc2c(=O)n1CC1CCC(C(=O)NCc2ccco2)CC1 (stereo not given),–,?,–,–,23µM,?
COc1cc(NC(=O)c2ccc(N3C(=O)CCS3(=O)=O)cc2)cc(OC)c1OC,·,–,·,·,·,·
CCOC(=O)C1=C[C@@H](C(C)(C)C)N(S(=O)(=O)c2ccc(C)cc2)[C@H]1c1ccc(OC)cc1,–,–,–,–,20.6µM,?
NC(=O)CC(NC(=O)c1ccccc1)c1ccc(NCC2CC2)c([N+](=O)[O-])c1 (stereo not given),–,–,–,–,?,23.1µM
CCc1ccc(-n2ccc(=O)c(C(=O)Nc3nnc(C(C)C)s3)n2)cc1,·,–,·,·,·,·
O=C(Nc1ccc(Br)cn1)c1cccc(C(=O)Nc2ccc(Br)cn2)c1,–,–,–,–,?,?
O=C(NCC(c1cccnc1)N1CCc2ccccc21)c1cccc(F)c1 (stereo not given),·,–,·,·,21µM,15µM
O=C(NCc1ccccc1Cl)c1c2c(nc3ccccc13)C(=O)N(C1CCCCC1)C2,·,?,·,·,?,18µM
COCCCNC(=O)c1cc2c(-c3ccc(Cl)cc3)nn(C)c2s1,–,–,–,–,?,?
CCc1c(C)nc2c(-c3ccccc3)c(C)[nH]n2c1=O,–,–,–,–,–,–
SMILES,HT1080 IDH1KD tx,12-LOX inh,IL1B secr inh,HT1080NT lethal,DT40 TDP1 no CPT,TDP1 cell CPT
Cc1cccc(-n2ncc3c(N4CCC(C)CC4)ncnc32)c1,–,–,?,–,?,?
CC1(c2nnnn2Cc2ccccc2)CCC(=O)N1CCCn1ccnc1 (stereo not given),–,–,–,–,–,–
O=c1c2cnc3nc(-c4ccncc4)nn3c2ccn1CCN1CCCCC1,·,–,·,·,·,·
Cc1ccc(NC(=O)C2=C(c3ccccc3)NC(=S)NC2c2ccc(C(C)(C)C)cc2)cc1 (stereo not given),·,14µM,·,·,·,·
CC(C)(CNC(=O)c1nccnc1N)c1ccc(Br)cc1,·,–,·,·,·,·
Cc1nc(-c2cn(C3CCCN(C(=O)c4ccc5c(c4)OCO5)C3)nn2)no1 (stereo not given),·,–,·,·,·,·
O=C1/C(=C/c2ccc(Br)cc2)Oc2cc(O)ccc21,?,?,–,–,?,–
Cc1ccc(CN2CCC(CNC(=O)Nc3cccc(C)c3C)C2)cc1 (stereo not given),·,–,·,·,?,?
COc1ccc(-c2noc([C@@H]3Cc4nc[nH]c4CN3C(=O)c3cccs3)n2)cc1,·,–,·,·,·,·
CCCc1cc(=O)c2c(O)ccc(OC)c2o1,–,25µM,–,–,–,–
Cc1c(C(=O)CN2CCN(c3ccccc3)CC2)c2ccccc2n1C,–,?,–,–,?,?
CN(Cc1ccccc1)Cc1cc(CC2(NCc3cccs3)COC2)no1,·,–,·,·,·,·
CCOc1ccc(NS(=O)(=O)c2ccc3[nH]cc(C(=O)NC4CCCC4)c(=O)c3c2)cc1,·,?,·,·,–,–
CCCCn1c(SCc2ccc(Cl)cc2)nc2c1c(=O)[nH]c(=O)n2C,?,?,–,–,13µM,13µM
O=C(NC(Cc1ccccc1)C(=O)N1CCN(c2ccccc2)CC1)c1cccs1 (stereo not given),·,–,·,·,·,·
COc1ccc(OC)c(/C=N/NC(=O)c2[nH]ncc2Br)c1,–,–,–,–,–,–
Cc1cccc(CSc2nc3ccncc3n2Cc2ccc(C(=O)NCCN(C)C)cc2)c1,·,–,·,·,·,·
COc1cccc(C2C(C#N)=C(N)Oc3cc(N)ccc32)c1OC (stereo not given),–,–,–,–,–,–
CCN(CC)S(=O)(=O)c1ccc(C)c(NC(=S)N2CCN(C/C=C/c3ccccc3)CC2)c1,–,–,–,–,12µM,?
CCOc1ccc(C(=O)c2ccc(OCC)c(N)c2)cc1N,–,–,?,–,29µM,?
COc1ccc(OC)c(NC(=O)c2cn3c4c(ccc(Cl)c4c2=O)OC(C)C3)c1 (stereo not given),·,–,·,·,–,–
CN(Cc1ccccc1F)C(=O)CSc1nnc(COc2ccccc2Cl)n1C,·,–,·,·,·,·
Cc1ccccc1N1CCN(c2ccc(NC(=O)C3CCCCC3C(=O)O)cc2)CC1 (stereo not given),–,–,–,–,9.2µM,?
CN(C)CC(=O)N1C[C@@H]2CN(c3cc(C4CC4)ncn3)C[C@]2(C(=O)O)C1,·,–,·,·,·,·
O=C(c1ccoc1)N1CCN(c2cc(-c3ccco3)nc3cc(-c4ccccc4)nn23)CC1,?,?,–,?,7.3µM,8.2µM
COCCNc1nc(NCc2cccc(Cl)c2)c2cnn(C)c2n1,·,?,·,·,14.6µM,?
COC(=O)Cn1c(=NC(=O)c2ccc(S(=O)(=O)N3CCc4ccccc4C3)cc2)sc2cc(OC)ccc21,–,–,–,–,–,–
O=C(Sc1ccccc1)c1cccc(Cn2cc(C(F)(F)F)ccc2=O)c1,23.1µM,–,–,18.4µM,16.4µM,18.4µM
